Consider 16 compounds from ChEMBL document CHEMBL1961873, “Compounds: GSK PKIS; Assays: Nanosyn kinase panel” (2012).

SMILES strings stand for the structures.
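Further: mean percent inhibition of TSSK1, from the GSK PKIS screening dataset.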

This assay deals with T1, Testis-specific serine/threonine-protein kinase 1 (Homo sapiens) (UniProt Q9BXA7).
T1 sequence (whole entry): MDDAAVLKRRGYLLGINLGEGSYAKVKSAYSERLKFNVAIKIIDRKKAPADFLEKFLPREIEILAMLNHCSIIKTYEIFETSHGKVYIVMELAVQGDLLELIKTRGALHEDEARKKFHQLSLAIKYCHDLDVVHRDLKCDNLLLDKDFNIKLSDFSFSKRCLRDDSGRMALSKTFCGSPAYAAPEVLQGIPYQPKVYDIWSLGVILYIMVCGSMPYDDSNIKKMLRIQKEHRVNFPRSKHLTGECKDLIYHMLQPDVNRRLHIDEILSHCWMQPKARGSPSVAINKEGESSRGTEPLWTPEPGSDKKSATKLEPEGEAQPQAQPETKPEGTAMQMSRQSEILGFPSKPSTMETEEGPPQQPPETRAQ
The conditions noted are these: at 0.1 µM.
As a reminder, the inhibition is the relative decrease from the control value, in per cent. Take `COc1ccc2ncn(-c3cc(O[C@H](C)c4ccccc4Cl)c(C(N)=O)s3)c2c1`: the inhibition was determined as 2.29%.
`C#Cc1cccc(Nc2ncnc3ccc(OCCCCNCCS(C)(=O)=O)cc23)c1`: the inhibition was 6.03%.
As for `NS(=O)(=O)c1ccc(Nc2cc(-c3ccc(O)c(F)c3)n[nH]2)cc1`, the inhibition is -1.37%.
The result for `C[C@@H](Oc1cc(-n2cnc3ccc(OCC4CCN(C)CC4)cc32)sc1C(N)=O)c1ccccc1Cl` reads 6.84%.
Then `Fc1ccc(-c2ncn(CCCN3CCOCC3)c2-c2ccncc2)cc1`, with -0.41%; and `NS(=O)(=O)c1ccc(N/N=C2\C(=O)Nc3ccc(C(=O)NCCCn4ccnc4)cc32)cc1`, with 7.1%.
As for `COc1ccc2cc(-c3c(-c4ccncc4)nc(-c4ccc(S(C)(=O)=O)cc4C)n3C)ccc2c1`, the inhibition was found to be 4.54%.
The result for `Clc1ccc(CNc2nccc(-c3cnn4ncccc34)n2)cc1` reads 0.5%.
Then `COC(=O)Nc1nc2ccc(Sc3ccc(NC(=O)Nc4cc(C(F)(F)F)ccc4F)cc3)cc2[nH]1`, with -0.48%.
Then `Fc1ccc(-c2ncn(C3CCNCC3)c2-c2ccnc(Oc3ccc4c(c3)OCO4)n2)cc1`, with 4.2%; and `Cc1ccc(C(=O)NC(C)C)cc1-c1ccc(C(=O)NCC2CC2)cc1`, with -1.97%; and `CCS(=O)(=O)c1ccc(OC)c(Nc2ncc(-c3ccccc3Cl)o2)c1`, with 4.33%.
On to `NC(=O)c1cc(-c2ccncc2)cc(-c2ccccc2)c1N`, for which the inhibition is 3.7%.
As to `c1ccc(-c2n[nH]cc2-c2ccnc(-c3ccc(OCCN4CCOCC4)cc3)c2)nc1`, the inhibition is -1.9%.
The result for `Cc1ccc(C(=O)NC2CCC2)cc1-c1ccc(C(=O)NCC2CC2)cc1` reads 2.11%.
With `CN(c1ccc(NC(=O)Nc2c(Cl)cccc2Cl)cc1)c1ccnc(Nc2cccc(CS(C)(=O)=O)c2)n1`, the inhibition is 1.9%.
